Experimental findings from PubChem BioAssay are described below.

Assay [1] can be described thus: inhibitors of TNFa-induced NFkB p65 translocation, primary screen, imaging, HUVEC, MLSMR starter and 10KST1 sets (AID 438;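 active = inhibition above 20% together with a positive visual image hit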;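 note: compound added about 3h40 before a 20 min TNFalpha stimulation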;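 for inhibition: signal is the nuclear over cytoplasmic p65 intensity ratio per well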). Conditions: HUVEC TNFa-induced p65 nuclear translocation; cell count: measured here: nuclei count (cytotoxicity indicator), at 2.08 µM; inhibition: at 2 µM, stronger effect = higher value, 0% TNFa-plus-vehicle, 100% no-TNFa wells.
Assay [2] in a line: reduction of polyQ htt aggregates in cells – imaging, exon1htt(103Q)mCFP cells, high-content imaging, primary screen (AID 483;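 active = visual image review flags a hit and inhibition of aggregation exceeds 20%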;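 note: compound exposure lasted 3 days before fixation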;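 for nuclei count: percent of the per-plate median nuclei count of sample wells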). The conditions noted are these: exon1htt(103Q)mCFP cell line, aggregate imaging, at 2 µM; inhibition of aggregation: stronger effect = higher value; nuclei count: measured here: cell count, toxicity.
A short description of assay [3]: endothelial E-selectin expression blockers – imaging, HUVEC, immunofluorescence, MLSMR starter and 10KST1 sets, primary screen (AID 487;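 active = visually confirmed hit in the image check and inhibition above 20%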;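 for inhibition: signal is fraction of cell area covered by stained E-selectin grains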;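 for nuclei count: 100% = median nuclei count of all wells on the same plate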). The conditions noted are these: HUVEC TNFalpha-induced E-selectin immunofluorescence imaging, at 2 µM; inhibition: stronger effect = higher value; nuclei count: measured here: cell number, toxicity.
The target in assay [4] is Voltage-gated potassium channel subunit beta-2 (Rattus norvegicus) (UniProt P62483). The assay can be described thus: inhibitors of rat Kvbeta2 reductase activity – biochemical, NADPH fluorescence, primary screen (AID 622;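 active = fluorescence slope higher than the sample average by over 3 SD, cut at about -0.22 in these data, passing the limit was not always enough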;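 note: slope of raw intensity against log time taken from 70 to 1610 s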). Conditions: recombinant KvBeta, 4-cyanobenzaldehyde reduction, at 10 µM, stronger effect = higher value.
Voltage-gated potassium channel subunit beta-2 (Rattus norvegicus), sequence (P62483 whole entry, looked up): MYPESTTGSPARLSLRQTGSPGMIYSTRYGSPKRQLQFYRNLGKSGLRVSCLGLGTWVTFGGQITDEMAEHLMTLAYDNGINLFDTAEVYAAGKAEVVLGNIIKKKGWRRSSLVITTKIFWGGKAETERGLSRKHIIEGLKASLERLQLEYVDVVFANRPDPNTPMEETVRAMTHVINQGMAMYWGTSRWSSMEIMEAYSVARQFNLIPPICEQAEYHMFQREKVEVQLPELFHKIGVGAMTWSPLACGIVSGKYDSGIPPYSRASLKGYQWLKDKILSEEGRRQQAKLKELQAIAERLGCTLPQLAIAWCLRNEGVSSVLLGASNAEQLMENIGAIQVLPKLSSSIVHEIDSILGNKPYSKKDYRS
Assay [5] has the same target. The assay can be described thus: enhancers of rat Kvbeta2 NADPH turnover – biochemical, NADPH fluorescence, primary screen (AID 623;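 active = NADPH fluorescence slope more negative than the mean of all samples by about 3 SD, 99.7% confidence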;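 note: fluorescence intensity change per second fitted from 20 to 320 s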). The conditions noted are these: Recombinant KvBeta, NADPH fluorescence decrease slope, 10 min; at 10 µM; stronger effect = lower value.
The target of assay [6] is Alpha-2C adrenergic receptor (Homo sapiens) (UniProt P18825). Put plainly: compounds altering alpha2C-coupled GIRK flux – cell-based, HEK293 alpha2C/GIRK1/2, thallium flux, primary screen (AID 624;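 active = fluorescence slope after compound addition differing from the mean of all screened samples at 99.7% confidence, in either direction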;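 note: slope of fluorescence ratio to pre-addition baseline per second over 15 to 24 s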). Conditions: thallium flux BTC fluorescence, at 10 µM, actives lie on both sides.
Alpha-2C adrenergic receptor (Homo sapiens), sequence (P18825 whole entry, looked up): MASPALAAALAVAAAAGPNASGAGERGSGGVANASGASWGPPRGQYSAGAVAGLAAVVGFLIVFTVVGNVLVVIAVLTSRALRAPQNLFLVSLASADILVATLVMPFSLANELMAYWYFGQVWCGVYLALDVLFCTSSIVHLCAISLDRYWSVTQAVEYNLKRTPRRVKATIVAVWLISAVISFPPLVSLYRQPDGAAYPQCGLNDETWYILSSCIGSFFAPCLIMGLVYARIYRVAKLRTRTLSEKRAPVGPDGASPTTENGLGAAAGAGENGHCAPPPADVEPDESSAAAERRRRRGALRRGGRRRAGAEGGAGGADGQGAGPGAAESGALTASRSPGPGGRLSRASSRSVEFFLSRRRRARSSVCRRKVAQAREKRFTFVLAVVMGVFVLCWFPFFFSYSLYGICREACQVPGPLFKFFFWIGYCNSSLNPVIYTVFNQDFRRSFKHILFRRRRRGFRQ
Assay [7] in a line: blockers of RIG-like receptor reporter activation – cell-based, Sendai virus stimulus, luciferase, 10K MLSCN set, TLR/RLR signaling modifier project, primary screen (AID 602276).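 Note: firefly luciferase from ISG56 promoter only with Renilla not read in this screen; 0% = Sendai virus plus DMSO and 100% = medium plus DMSO without virus.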 Conditions: HEK293 RL24 IRF3 luciferase reporter, at 10 µM, stronger effect = higher value.
Assay [8] is described as follows: TLR3 IRF3 reporter activation blockers – cell-based, poly I:C stimulus, luciferase, 10K MLSCN set, primary screen (AID 602277;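 active = inhibition of the reporter signal at or above 50%; inactive = inhibition below 50%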). Conditions: HEK293-TLR3 RL24 IRF3 luciferase reporter, at 10 µM, stronger effect = higher value.

The source made the active and inactive calls.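 Rule for the calls, unless noted: active = inhibition at or above 50% at 10 µM; inactive = inhibition below 50%.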

On to `Cc1ccc(C)c2[nH]c(=O)c(CN(CCN3CCCC3)C(=O)Nc3cccc(Cl)c3)cc12`, for which, in assay [1], the cell count came out at 562. Further, the inhibition is -4.7% (inactive) in assay [1], -35.9% (inactive) in assay [3], -139% (inactive) in assay [7] and 78.9% (active) in assay [8]. Further, the inhibition of aggregation in assay [2] was 13.8% (inactive). Also, the nuclei count turned out to be 67.7% in assay [2] and 94.3% in assay [3]. Also, in assay [4], the fluorescence slope is -0.544 (inactive). Also, the NADPH fluorescence slope in assay [5] was -6.8e-05 (inactive). Moreover, the slope in assay [6] was 0.00448 (inactive).
As to `CCC(c1nnnn1C(C)(C)C)N1CCN(C2CCCC2)CC1` (centres undefined), in assay [1], the cell count was 450. Further, the inhibition is 1.3% (inactive) in assay [1], -46.6% (inactive) in assay [3], 16.1% (inactive) in assay [7] and 9.37% (inactive) in assay [8]. For the same compound, in assay [2], the inhibition of aggregation is -7.5% (inactive). In addition, the values for the nuclei count in assay [2] and in assay [3] were 124% and 128%, respectively. In assay [4], the fluorescence slope is -0.634 (inactive). Also, the NADPH fluorescence slope in assay [5] is -1.4e-05 (inactive). In assay [6], the slope is 0.00353 (inactive).
With `COc1ccc(C(=O)Nn2c(C3CCC3)nc3ccccc3c2=O)c(OC)c1`, in assay [1], the cell count stood at 657. Also, the inhibition in assay [1] is -10.2% (inactive); in assay [3] it was 14.7% (inactive); in assay [7] it was -0.704% (inactive); in assay [8] it was 5.08% (inactive). Besides, the inhibition of aggregation in assay [2] is -14% (inactive). In addition, the nuclei count in assay [2] was 111%; in assay [3], 129%. The fluorescence slope in assay [4] is -0.585 (inactive). In addition, the NADPH fluorescence slope in assay [5] was -7.6e-07 (inactive). The slope in assay [6] is 0.00893 (inactive).
Regarding `CCOc1ccc(NC(=O)CN2C(=O)C3CCCN3C2=O)cc1` (centres undefined), the cell count in assay [1] turned out to be 551. Besides, the inhibition in assay [1] was -13.7% (inactive); in assay [3], -48.6% (inactive); in assay [7], 3.2% (inactive); in assay [8] it was 8.26% (inactive). Also, the inhibition of aggregation in assay [2] is -2.3% (inactive). Also, the nuclei count in assay [2] worked out at 102%; in assay [3], 110%. In assay [4], the fluorescence slope is -0.572 (inactive). The NADPH fluorescence slope in assay [5] was 1.4e-05 (inactive). Moreover, the slope in assay [6] is 0.00647 (inactive).
On to `NC(=O)C(Cc1ccccc1)NS(=O)(=O)c1ccc(N2CCCC2=O)cc1` (centres undefined), for which, in assay [1], the cell count is 570. The inhibition is -8.7% (inactive) in assay [1], -5.1% (inactive) in assay [3], 8.09% (inactive) in assay [7] and -25% (inactive) in assay [8]. In assay [2], the inhibition of aggregation was 4.5% (inactive). Besides, the values for the nuclei count in assay [2] and in assay [3] were 100% and 95.5%, respectively. The fluorescence slope in assay [4] was -0.585 (inactive). Moreover, the NADPH fluorescence slope in assay [5] was -4e-05 (inactive). Further, the slope in assay [6] was 0.00321 (inactive).
Turning to `CCOC(=O)c1cc2c(=O)n3ccccc3nc2n(CC2CCCO2)c1=NC(C)=O` (centres undefined), the cell count in assay [1] is 617. For the same compound, the inhibition is 3.1% (inactive) in assay [1], 22.2% (inactive) in assay [3], 9.86% (inactive) in assay [7] and 10.8% (inactive) in assay [8]. Further, the inhibition of aggregation in assay [2] was 18.5% (inactive). The nuclei count in assay [2] is 86.7%; in assay [3], 100%. Also, the fluorescence slope in assay [4] was -0.441 (inactive). In addition, in assay [5], the NADPH fluorescence slope was -1.3e-05 (inactive). Besides, in assay [6], the slope is 0.00574 (inactive).
For `O=c1ccc(S(=O)(=O)N2CCC(Cc3ccccc3)CC2)c[nH]1`, in assay [1], the cell count came out at 451. The inhibition in assay [1] was 0% (inactive); in assay [3], -15.8% (inactive); in assay [7], 11.4% (inactive); in assay [8] it was 31.9% (inactive). Also, in assay [2], the inhibition of aggregation was -8.8% (inactive). Also, the nuclei count in assay [2] stood at 103%; in assay [3], 111%. Also, the fluorescence slope in assay [4] is -0.369 (inactive). Also, in assay [5], the NADPH fluorescence slope was -5e-05 (inactive). In assay [6], the slope was 0.00726 (inactive).
In the case of `COc1cccc(OC)c1OCCNCCO`, the cell count in assay [1] amounted to 632. Also, the inhibition was -3.4% (inactive) in assay [1], 8.1% (inactive) in assay [3], 13.1% (inactive) in assay [7] and 20.6% (inactive) in assay [8]. Moreover, in assay [2], the inhibition of aggregation was 7.9% (inactive). Also, the nuclei count in assay [2] came to 118%; in assay [3], 90.6%. In assay [4], the fluorescence slope is -0.436 (inactive). The NADPH fluorescence slope in assay [5] was 3.2e-05 (inactive). Further, the slope in assay [6] was 0.00544 (inactive).
For `O=C(OCN1C(=O)c2ccccc2C1=O)C1CCCCC1`, the cell count in assay [1] worked out at 391. Further, the inhibition in assay [1] is 3.5% (inactive); in assay [3], -43.8% (inactive); in assay [7], 6.81% (inactive); in assay [8], 12.4% (inactive). The inhibition of aggregation in assay [2] was 3.5% (inactive). Besides, the nuclei count in assay [2] turned out to be 95.3%; in assay [3], 113%. In addition, the fluorescence slope in assay [4] is -0.348 (inactive). Also, in assay [5], the NADPH fluorescence slope was -5e-05 (inactive). Moreover, the slope in assay [6] is 0.00442 (inactive).
Take `Cn1c(SCC(=O)Nc2ccc3c(c2)OCO3)nnc1-c1cnccn1`: the cell count in assay [1] is 656. For the same compound, the inhibition in assay [1] was 6.5% (inactive); in assay [3], 46.9% (inactive); in assay [7], 12.5% (inactive); in assay [8] it was 24.2% (inactive). The inhibition of aggregation in assay [2] was 3.7% (inactive). Moreover, the nuclei count in assay [2] came out at 94.2%; in assay [3], 91.7%. In assay [4], the fluorescence slope was -0.366 (inactive). Also, the NADPH fluorescence slope in assay [5] is -5.5e-05 (inactive). The slope in assay [6] was 0.00395 (inactive).
For the compound `CCOC(=O)c1[nH]c(C)c(C(=O)N2CCN(C(=O)c3ccco3)CC2)c1C`, in assay [1], the cell count stood at 780. Further, the inhibition in assay [1] is -13.4% (inactive); in assay [3], -102% (inactive); in assay [7], 16.8% (inactive); in assay [8], 18.7% (inactive). Further, the inhibition of aggregation in assay [2] was 2.2% (inactive). In addition, the figures for the nuclei count in assay [2] and in assay [3] were 110% and 101%, respectively. Also, the fluorescence slope in assay [4] is -0.5 (inactive). Moreover, the NADPH fluorescence slope in assay [5] is 1.2e-05 (inactive). In assay [6], the slope was 0.00532 (inactive).
With `O=C(CSc1ncnc2c1cnn2Cc1ccccc1)Nc1ccc2c(c1)OCCO2`, the cell count in assay [1] is 308. In addition, the inhibition is 0.9% (inactive) in assay [1], 11.1% (inactive) in assay [3], 6.25% (inactive) in assay [7] and 17.7% (inactive) in assay [8]. The inhibition of aggregation in assay [2] is 27.1% (inactive). The nuclei count in assay [2] was 94.9%; in assay [3] it was 94.2%. The fluorescence slope in assay [4] is -0.36 (inactive). For the same compound, the NADPH fluorescence slope in assay [5] was -0.00015 (inactive). In assay [6], the slope was 0.00683 (inactive).
For `O=C(CSc1nnc(CNC(=O)c2cccs2)o1)Nc1cccc(C(F)(F)F)c1`, the cell count in assay [1] was 262. Moreover, the inhibition in assay [1] is 3.8% (inactive); in assay [3], -14.2% (inactive); in assay [7], 6.93% (inactive); in assay [8], 19.8% (inactive). In addition, in assay [2], the inhibition of aggregation was -12.8% (inactive). In addition, the figures for the nuclei count in assay [2] and in assay [3] were 78.7% and 111%, respectively. The fluorescence slope in assay [4] was -0.379 (inactive). Further, the NADPH fluorescence slope in assay [5] was -5.5e-05 (inactive). For the same compound, in assay [6], the slope was 0.00592 (inactive).
With `CCc1nnc(NC(=O)c2ccc(S(=O)(=O)N(CC(C)C)CC(C)C)cc2)o1`, the cell count in assay [1] was determined as 415. Further, the inhibition in assay [1] is -1.4% (inactive); in assay [3], 12.8% (inactive); in assay [7], 8.12% (inactive); in assay [8], 15.2% (inactive). In assay [2], the inhibition of aggregation is 2.2% (inactive). The nuclei count in assay [2] was 94.8%; in assay [3], 81.5%. The fluorescence slope in assay [4] is -0.507 (inactive). Further, the NADPH fluorescence slope in assay [5] is -1.1e-05 (inactive). For the same compound, in assay [6], the slope was 0.00793 (inactive).
